In PubChem BioAssay (EPA / NIEHS) one finds outcome and AC50 data, which are given here for eleven compounds.

Each structure is given as a SMILES string. Active and inactive are the calls of the source. The calls were made as follows, unless noted: active = hit-call score of the fitted dose curve at least 0.9, where 1 is the maximum; inactive = score below 0.9.

In general, AC50 refers to the concentration giving half of the maximal activity seen.

For assay [1], the target named is Peroxisome proliferator-activated receptor gamma (Homo sapiens) (UniProt P37231). Kind of assay: OT_PPARg_PPARgSRC1_1440: Odyssey Thera (OT) 24-hour Protein-Complementation Assay for Peroxisome Proliferator-activated Receptor Gamma/ SRC-1 Co-activator (AID 2283388; active = hit-call score of the fitted dose curve at least 0.9, where 1 is the maximum). The procedure, abridged: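 HEK293T transiently transfected with PPARg/SRC-1 split-Venus YFP fusions 48 h before dosing, then treated 24 h at 37C. Fixed cells imaged; nuclear/cytoplasmic 488 nm fluorescence ratio, gain of signal versus DMSO.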

A short description of assay [2]: CEETOX_H295R_11DCORT: CeeTox H295R High-throughput Steroidogenesis Assay for 11-Deoxycortisol (11DCORT) (AID 2283432).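 As to AC50: 11-deoxycortisol secreted into the medium measured by LC-MS/MS.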 As to conditions: actives raise or lower the signal. The procedure, abridged:
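H295R cells prestimulated 48 h with 10 uM forskolin, then exposed 48 h to chemical in 0.1% DMSO. 11-Deoxycortisol in medium quantified by HPLC-MS/MS after MTBE extraction; bidirectional fit versus DMSO. MTT viability read in same wells.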

Assay [3] is described as follows: CEETOX_H295R_OHPREG: CeeTox H295R High-throughput Steroidogenesis Assay for OH-Pregnenolone (OHPREG) (AID 2283434). The conditions noted are these: actives raise or lower the signal. The procedure, abridged:
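Human adrenal H295R cells were prestimulated 48 h with 10 uM forskolin, then exposed 48 h to chemical in 0.1% DMSO. Medium 17alpha-hydroxypregnenolone was quantified by HPLC-MS/MS after MTBE extraction; bidirectional fitting versus DMSO baseline.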

A short description of assay [4]: CEETOX_H295R_OHPROG: CeeTox H295R High-throughput Steroidogenesis Assay for OH-Progesterone (OHPROG) (AID 2283435).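 As to AC50: 17alpha-hydroxyprogesterone secreted into medium measured by HPLC-MS/MS.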 The conditions noted are these: actives raise or lower the signal. The procedure, abridged:
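Secreted 17alpha-hydroxyprogesterone is read by tandem MS from media of forskolin-primed H295R cells dosed with chemical for 48 h. Activity is fitted in both directions against DMSO baseline; cytotoxic concentrations are re-tested diluted.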

Assay [5] can be described thus: CEETOX_H295R_CORTIC: CeeTox H295R High-throughput Steroidogenesis Assay for Corticosterone (CORTIC) (AID 2283437).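 Also: corticosterone secreted into medium quantified by mass spectrometry.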 As to conditions: actives raise or lower the signal. In outline:
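H295R cells were prestimulated 48 h with 10 uM forskolin, then exposed 48 h to test chemical in 0.1% DMSO. Medium corticosterone was MTBE-extracted and quantified by HPLC-MS/MS; bidirectional fit versus DMSO baseline.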

Assay [6] is described as follows: CEETOX_H295R_CORTISOL: CeeTox H295R High-throughput Steroidogenesis Assay for Cortisol (AID 2283438).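 Also: cortisol secreted into medium quantified by LC-MS/MS.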 The conditions noted are these: actives raise or lower the signal. In outline: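 Human adrenocortical H295R cells (passage ≤10) received test chemicals for 48 h after forskolin priming. Secreted cortisol was measured by LC-MS/MS.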
Assay [7] is described as follows: CEETOX_H295R_DOC: CeeTox H295R High-throughput Steroidogenesis Assay for DOC (AID 2283439). The conditions noted are these: actives raise or lower the signal. The procedure, abridged:
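Secreted DOC was quantified from H295R media by HPLC-MS/MS after 48 h chemical exposure following 48 h forskolin (10 uM) prestimulation. Values were fitted in both directions relative to DMSO, the negative control and baseline.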

Assay [8] can be described thus: CEETOX_H295R_ESTRADIOL: CeeTox H295R High-throughput Steroidogenesis Assay for Estradiol (AID 2283440).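 Also: estradiol secreted into medium quantified by LC-MS/MS after dansyl derivatisation.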 As to conditions: actives raise or lower the signal. In outline:
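H295R cells pre-stimulated 48 h with 10 uM forskolin, then exposed 48 h to chemical in 0.1% DMSO. Medium estradiol quantified by MTBE extraction, dansyl derivatisation and HPLC-MS/MS; bidirectional fit versus DMSO; MTT viability required >/=70%.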

The nature of assay [9]: CEETOX_H295R_ESTRONE: CeeTox H295R High-throughput Steroidogenesis Assay for Estrone (AID 2283441).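 Also: estrone secreted into medium measured by LC-MS/MS after dansyl derivatization.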 As to conditions: actives raise or lower the signal. In outline:
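H295R cells; 48 h forskolin (10 uM) prestimulation; 48 h compound exposure, 0.1% DMSO final. Medium estrone: MTBE extraction, dansyl derivatization, HPLC-MS/MS. Bidirectional fit vs DMSO.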

Chain of Peroxisome proliferator-activated receptor gamma (Homo sapiens) (P37231 whole entry, looked up, the tested form may be a part): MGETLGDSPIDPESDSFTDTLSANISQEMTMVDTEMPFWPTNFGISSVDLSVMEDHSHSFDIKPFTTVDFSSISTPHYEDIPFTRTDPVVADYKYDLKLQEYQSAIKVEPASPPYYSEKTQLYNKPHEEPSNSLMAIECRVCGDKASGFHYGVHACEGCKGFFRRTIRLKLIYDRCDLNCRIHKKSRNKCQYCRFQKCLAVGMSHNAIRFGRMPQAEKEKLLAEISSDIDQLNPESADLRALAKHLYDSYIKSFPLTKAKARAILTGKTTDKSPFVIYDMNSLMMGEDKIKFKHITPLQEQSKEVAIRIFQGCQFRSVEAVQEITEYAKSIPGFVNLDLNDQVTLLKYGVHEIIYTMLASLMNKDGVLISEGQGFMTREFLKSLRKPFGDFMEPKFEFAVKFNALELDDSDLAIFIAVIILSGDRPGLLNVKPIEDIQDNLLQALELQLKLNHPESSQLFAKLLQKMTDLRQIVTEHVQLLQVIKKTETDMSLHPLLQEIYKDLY

In the case of `CCN(CC)c1nc(C)cc(OP(=S)(OC)OC)n1`, the compound was classed as inactive in assay [1], in assay [2], in [3], in assay [4] and in [6]. For the same compound, the AC50 in assay [5] is 24.7 µM (active); in assay [7], 36.2 µM (active); in assay [8], 1.22 µM (active); in [9], 1.62 µM (active).
In the case of `CC(C)Nc1nc(Cl)nc(NC(C)C)n1`, the compound was classed as inactive in assay [1], in [3], in [4] and in [8]. Also, in [9], the AC50 was 23.1 µM (active).
With `COC(=O)NC(=S)Nc1ccccc1NC(=S)NC(=O)OC`, the call in [1], in assay [2], in [3], in [4], in [5] and in assay [6] was inactive. Moreover, the call in assay [7], in [8] and in assay [9] was inactive.
`Cc1nc(N(C)C)nc(OC(=O)N(C)C)c1C`: the outcome in [1], in assay [2], in assay [3], in assay [4], in assay [5] and in [6] was inactive. For the same compound, the call in assay [7], in assay [8] and in assay [9] was inactive.
`COP(=S)(OC)Oc1ccc([N+](=O)[O-])c(C)c1`: the result in [1], in [3], in assay [5], in assay [6], in [8] and in assay [9] was inactive. Also, the figures for the AC50 in assay [2], in assay [4] and in assay [7] were 6.36 µM (active), 2.22 µM (active) and 2.48 µM (active), respectively.
On to `CCCC(=NOCC)C1=C(O)CC(CC(C)SCC)CC1=O` (stereo unspecified), for which the outcome in [1], in assay [2], in [3], in [4], in [5] and in assay [6] was inactive. In addition, the result in [7] and in assay [8] was inactive. Also, the half-maximal activity concentration (AC50) in assay [9] was 0.554 µM (active).
In the case of `CNC(=O)Oc1cccc2ccccc12`, the outcome in assay [3] and in [4] was inactive.
Take `CCN(CC)C(=O)C(C)Oc1cccc2ccccc12` (stereo unspecified): the outcome in assay [1], in assay [3], in assay [4], in assay [8] and in [9] was inactive.
In the case of `CCSC(=O)N1CCCCCC1`, the compound was called inactive in [1], in [3], in [4], in assay [8] and in [9].
Regarding `CN/C(=N\[N+](=O)[O-])NCc1cnc(Cl)s1`, the compound was classed as inactive in [1], in assay [3], in [4], in [8] and in assay [9].
For `O=C(Nc1ccccc1-c1ccc(Cl)cc1)c1cccnc1Cl`, the outcome in assay [1], in assay [2], in assay [3], in [4], in assay [5] and in assay [6] was inactive. The outcome in assay [8] and in assay [9] was inactive. For the same compound, the concentration at half-maximal activity (AC50) in [7] was 9.59 µM (active).
